Measurements published in the supplement of paper PMC6555819.

What was measured:
Assay in all cases: PBM binding z-score (relative to random genomic background probes); higher = stronger binding; sequences stand for … in GC…GCGATTGACAGCGTAGAATGAAGG
[1] = system: RARb homodimer (NR concentration 270 nM)
Outline: (§1)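 Binding z-scores take random background probes as their reference. They come from custom Agilent 4×180K protein-binding microarrays incubated 1 h with ligand-free nuclear receptor dimers, with antibodies against each partner (one per run) detecting binding. Scanned fluorescence was regression-normalized.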

[2] = system: RARg:RXRa (NR concentration 270 nM, RXRa partner concentration 90 nM)
Outline: as §1

[3] = system: RARg homodimer (NR concentration 270 nM)
Outline: as §1

[4] = system: RXRa DBDmut IVT, anti-RXR (DBD mutation: RXRa K156A/R161A, NR concentration 90 nM)
Outline: as §1

[5] = system: RXRa homodimer (NR concentration 180 nM)
Outline: as §1

[6] = system: THRa:RXRa (NR concentration 90 nM, RXRa partner concentration 90 nM)
Outline: as §1

[7] = system: THRa homodimer (NR concentration 90 nM)
Outline: as §1

[8] = system: VDR homodimer (NR concentration 270 nM)
Outline: as §1

Sequence | PBM binding z-score [1] | PBM binding z-score [2] | PBM binding z-score [3] | PBM binding z-score [4] | PBM binding z-score [5] | PBM binding z-score [6] | PBM binding z-score [7] | PBM binding z-score [8]
CATACAGGTTCAGCTAGGCCAGAGTAGGGACGGC | 0.871 | 1.01 | 1.03 | 2.89 | 1.41 | 1.05 | 0.0311 | 2.65
ATCGAAAGGCCGAAGGTGAGTATACCCACCCGAA | 0.463 | 0.847 | 0.8 | -0.881 | 0.581 | 0.037 | -0.66 | -0.679
TCTAGTTGGTCCAAGGTCACACACTCGAAATGCG | 4.11 | 4.07 | 3.8 | 2.01 | 4.39 | 4.31 | 4.14 | 3.22
TATACAGGGGCAAAGGCCAGAGTACGAATGTCGA | 1.74 | 1.95 | 1.85 | 0.806 | 1.49 | 0.569 | -0.328 | 0.679
ATCTCTAGGTAAACGTTCAGTGAATCCCGAGGAT | -0.498 | 0.172 | 0.369 | -0.148 | 0.0015 | 0.136 | 0.162 | -0.489
TATTGTAGATCAAGCAGGTTAAGAAAGCCTGAGT | 0.00937 | 0.285 | 0.147 | -0.887 | 0.374 | 0.288 | -0.434 | 0.132
TTACCAAGGTGAGCTGAGGTCGTTGATCCAACTC | 1.78 | 1.24 | 1.11 | 0.206 | 1.53 | 4.79 | 1.88 | 2.5
ATCTCTAGGTAACAAGTTCAATGAAAGAGAGGAC | 2.24 | 2.06 | 1.8 | 2.15 | 1.31 | 1.76 | 1.19 | 3.97
GCTCGGAGGACAGGGTCAGAGCTTTGTCCGTAGA | 2.28 | 2.42 | 2.37 | 0.265 | 2.69 | 2.4 | 0.321 | 0.212
CGTCCAAGGTCTGAGAGGTCAGTGAATGCCGAGT | 3.72 | 2.97 | 3.36 | 0.83 | 2.29 | 2.52 | 1.29 | 2.01
CAAACTTGGTCAAAGGTCAAAGTCGAGCCAACCA | 4.86 | 7.37 | 6.36 | 1.58 | 8.93 | 3.89 | 0.672 | 2.28
AGTCAAAGTTAAGGACGAGGTAACGTAAAGCACG | 0.455 | 0.647 | 0.899 | -0.752 | 0.474 | 3.19 | 2.65 | -0.263
GGAACGAGGGCATTCGAGATGATAGCATGGCGAT | 0.609 | 1.13 | 1.65 | 3.05 | 1.02 | 1.44 | -0.487 | 2.01
CTAACAAGGTGAACAAGGTCGTTGATTACTATTC | 1.94 | 1.79 | 1.76 | 1.6 | 1.84 | 3.24 | 1.84 | 2.19
ACTCGTTGGTCAGCTGAGGTCACACACAATTCGG | 4.41 | 4.16 | 4.25 | 1.3 | 4.06 | 5.18 | 5.14 | 3.72
ATATGTAGGTTATATCCGGGTCATTCAGGCTATG | 2.73 | 3.85 | 1.81 | 1.22 | 2.84 | 3.82 | 2.73 | 3.33
ATCGAAAGGTCGACGAGGTGAGTATCCACCGTTT | 2.9 | 4.16 | 4.03 | 1.27 | 4.38 | 3.78 | 1.01 | 0.828
GGACCGAGGGCAAGTTGATAGCAGAGTTTGATGG | 1.43 | 1.78 | 2.07 | 2.06 | 0.783 | 0.968 | -0.0674 | 1.67
TGAATGAGGTTACAGATCAGGGAACGTGGCGTCG | 0.793 | 1.89 | 1.4 | 0.394 | 2.29 | 2.67 | 0.836 | 0.364

Sequence | PBM binding z-score [1] | PBM binding z-score [2] | PBM binding z-score [3] | PBM binding z-score [4] | PBM binding z-score [5] | PBM binding z-score [6] | PBM binding z-score [7] | PBM binding z-score [8]
TCATATAGGTAAATGGTGAAAGTCGGTGTGGTAA | 0.19 | 0.0436 | -0.12 | 1.83 | 0.476 | 0.0433 | 0.202 | 0.415
GGAACGAGGGCAAAGTTGATGGCATCTGTCGACG | 1.32 | 2.05 | 1.74 | 2.62 | 1.97 | 1.55 | -0.087 | 1.7
TGAATGAGGTTATAAGATCAGGGTACGTTGCAAA | 0.678 | 1.49 | 1 | 0.96 | 2.09 | 2.04 | 0.622 | 1.73
GCTGCTAGGTCAGGTTGGTCAGCTACCGGGTACG | 2.79 | 2.17 | 3.73 | 0.371 | 0.808 | 1.76 | 0.717 | 0.476
CCGCGTAGGTTATGGGGCATTCAGGCAACGGTGA | 1.05 | 0.489 | 0.397 | -0.64 | 0.576 | 0.529 | 0.176 | -0.154
TAGCCTAGGTCGTGGGCCAGTATACCACGCGAAC | 0.693 | 0.842 | 0.996 | -0.872 | 0.851 | 0.795 | -0.254 | -0.53
TTACCAAGGTGAAGGTCGTTCATCCCTCTGTAGA | 2.21 | 1.63 | 1.5 | 0.548 | 1.75 | 2.62 | 1.08 | 1.1
GGAACGCGGGCATTCGAGTTGATAGCATGGCGAT | -0.894 | -0.144 | -0.0858 | 0.211 | -0.381 | 0.468 | -1.25 | 0.00818
ATCTCTAGGTAAAGATAGTTGAGTGAATGCAAAT | -0.216 | 0.504 | 0.43 | 0.115 | 0.0675 | 0.495 | 0.0736 | 0.275
ATCGAAAGGTCGACGGTGAGTATACCCACCCGAA | 2.53 | 4.19 | 3.92 | 0.878 | 4.27 | 1.88 | -0.262 | 0.289
CCTCCGAGGACAACAGGAGGTCAGAGCTGCCAGA | 3.75 | 3.41 | 3.21 | 0.726 | 2.02 | 3.58 | 2.36 | 1.61
GCCGCTAGGTCAGGTTGGTCAGCTAACGGGTACG | 2.77 | 2.62 | 3.67 | 0.508 | 1.1 | 1.81 | 0.524 | 0.312
CCTACTTGGCCAAAGGTCATTGATTCCAATGCTC | 4.5 | 5.37 | 4.64 | 2.06 | 6.05 | 3.3 | 1.25 | 2.51
ACCCGGAGGACAAAGGTCAGAGCTACGCCAGTGA | 4.67 | 6.15 | 5.22 | 0.737 | 4.97 | 3.4 | 0.681 | 1.24
TCATATAGGTAAAACAGGTGAAAGTCGGCATCTA | 0.437 | 0.572 | 0.226 | 1.71 | 1.1 | 0.827 | 0.0853 | -0.37
GCTTACGGGTCAAAGGATATAGCATGAATAGAAT | 2.26 | 4.62 | 3.96 | 1.92 | 5.17 | 2.22 | -0.222 | 0.703
GGAACGAGGGCATTCGGGTTGATAGCATGGCGAT | 0.654 | 1.05 | 1.55 | 3.18 | 0.826 | 2.68 | 0.0871 | 4.11
CCGACTGGGGCATAAGGTTACCAAAAGCCAGCCC | 1.97 | 1.72 | 0.905 | -0.369 | 1.3 | 2.24 | 1.14 | 0.0369
CCTTCTAGGTCATGGTCAGCTAATCTACAGTATG | 3.46 | 4.02 | 5.08 | 2.02 | 3.37 | 3.45 | 2.5 | 0.794

Sequence | PBM binding z-score [1] | PBM binding z-score [2] | PBM binding z-score [3] | PBM binding z-score [4] | PBM binding z-score [5] | PBM binding z-score [6] | PBM binding z-score [7] | PBM binding z-score [8]
AAAGACAGGTGAGTGAAGGTAACTCAGCTGGACG | 0.159 | 0.293 | 0.488 | -0.545 | 0.374 | 1.86 | -0.204 | -0.128
ATCTCTAGGTATCCAAGTTCAGTGAATGCCGAAC | 1.46 | 0.373 | 0.76 | 0.842 | 0.354 | 0.837 | 0.736 | 2.5
CCGAGTAGGTTATGGGGCATTCTGGCAACGGTGA | 1.05 | 0.374 | 0.468 | 0.11 | 0.554 | 0.0308 | 0.157 | 0.195
CGTCCAAGGTCAGGAGGTCAGTGAAAGCGACGTG | 5.53 | 7.05 | 7.08 | 2.75 | 6.98 | 4.05 | 2.68 | 2.82
CGTCCAAGGTCAGAGAGGTCAGTAAATGCCGAGT | 5.22 | 5.95 | 7.02 | 3.45 | 5.43 | 4.24 | 2.87 | 5.99
ATATGTAGGTTAGCTGGGGTCTTTCAGACTAGGC | 0.902 | 0.713 | 0.709 | 0.448 | 0.914 | 3.67 | 0.871 | 0.329
TTACCAAGGTGAGCTGAGGTCGATGATCCAACTC | 1.56 | 1.03 | 1.05 | -0.52 | 1.06 | 4.48 | 1.6 | 0.355
ACTATTAGTTGACTTAGGGCAAACGATACGACGC | 0.722 | 0.773 | 1.08 | 0.703 | 0.56 | 1.24 | 0.149 | -0.123
CATACAGGGTCAGCTAGGCCATAGTAGGGACGGC | 3.28 | 4.35 | 4.7 | 1.7 | 4.53 | 3.22 | 0.737 | 1.1
CCTACTGGGCCACGAAAGGACATTGATTCAGTGA | 1.2 | 0.593 | 1.01 | -0.0534 | -0.0708 | 1.94 | 0.069 | -0.0244
ATATGTAGGTTACATTCGGGTCATTCAGGCTATG | 2.86 | 3.72 | 2.05 | 1.74 | 3.03 | 3.99 | 3.23 | 3.31
CCTACTGGGCCACAAAAGGTCATTGATTCAGTGA | 4.58 | 4.47 | 3.91 | 0.362 | 4.76 | 3.73 | 0.921 | 1.92
ATCTCTAGGTAAGACTCAGTTCAGTAAAGAACGC | 0.871 | 0.41 | 0.438 | 0.632 | 0.0419 | 0.985 | 0.878 | 1.74
ACTATTAGTTGGCTTAGGGCAACCGATACGACGC | 0.69 | 0.504 | 0.733 | 0.512 | 0.326 | 0.788 | 0.529 | 0.021
CTACCAAGGGGAACAAGGTCGTTGATTACTATTC | 1.09 | 0.406 | 0.334 | 0.885 | 0.759 | 1.76 | 1 | 2
CGGACTGGGGCATAAGGTTACCATAAGCCAGCCC | 1.94 | 1.83 | 1.21 | -0.836 | 1.29 | 2.18 | 1.39 | -0.454
GCGACTGGGGCAAAGCAGGTTACCAGAAGGTTGG | 1.32 | 0.622 | 0.806 | -0.155 | 0.313 | 2.87 | -0.356 | -0.376
ATCTCTTGGTAACAAGTTCAGTGAAAGAGAGGAC | 1.67 | 0.629 | 1 | 1.09 | 0.531 | 0.831 | 0.489 | 2.61
